This is a sample that favours compounds with a hit; in the whole collection about 4% have one here.
tim10-1 inh – growth inhibitors of tim10-1 mutant yeast, primary screen, luminescence, uHTS; inhibition, % at 20 µM; 330,000 compounds, 2.2% hits; S. cerevisiae tim10-1 ts strain growth, BacTiter-Glo, 24 h;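 active = inhibition of at least 40%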;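 note: mutant grown at 25 °C; 0% = DMSO wells with yeast and 100% = wells holding no yeast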
NALP3 yeast inh – NALP3 inflammasome inhibitors in reconstituted yeast, primary screen, luminescence, uHTS | Yeast reconstituted NLRP3/ASC/caspase-1, beta-gal luminescence, 24 h | inhibition, % at 10 µM | 330,000 compounds, 0.39% hits | AID 2825, 2010;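 active = inhibition of 50% or more; inactive = inhibition below 50%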;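 note: plate controls were induced DMSO wells for no effect and uninduced yeast grown without galactose for full effect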
TIM10 inh – growth inhibitors of isogenic TIM10 control yeast, primary screen, counter-screen for tim10-1 yeast inhibitor project, luminescence, uHTS; 330,000 compounds, 1.4% hits; inhibition, % at 10 µM; S. cerevisiae TIM10 strain growth, BacTiter-Glo luminescence, 24 h; AID 463195, 2010;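 active = inhibition of 40% or more at the single tested concentration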;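 note: wild-type TIM10 isogenic control strain grown at permissive 25 °C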
NALP1 inh – NALP1 inflammasome inhibitors in reconstituted yeast, colorimetric, S. cerevisiae, triplicate retest | S. cerevisiae NALP1/ASC/caspase-1 growth, X-gal OD620, 72 h | inhibition, % at 10 µM | 280,000 compounds, 0.61% hits | AID 2071, 2009; in the data active = inhibition mostly above about 24%, no sharp cut-off; inactive = mostly below about 32%
tim23-1 inh – growth inhibitors of tim23-1 mutant yeast, primary screen, luminescence, uHTS. S. cerevisiae tim23-1 growth, BacTiter-Glo luminescence, 24 h. inhibition, % at 20 µM. 330,000 compounds, 1.3% hits;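 active = growth inhibition of the mutant yeast at or above 50%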;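 note: temperature-sensitive mutant grown at 25 °C; plate controls were DMSO-treated mutant yeast for no effect and medium wells lacking yeast for full effect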
tim10-1 confirm – growth inhibitors of tim10-1 mutant yeast, confirmation, single concentration, luminescence, S. cerevisiae; shares compounds with tim10-1 inh; 7,400 compounds, 56% hits; inhibition, % at 20 µM; S. cerevisiae tim10-1 ts strain growth, BacTiter-Glo, 24 h;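 active = inhibition of yeast growth at or above a set limit in either of two repeat tests at 20 µM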;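 note: tim10-1 mutant grown at permissive 25 °C to find synthetic lethal compounds; 0% = DMSO yeast wells and 100% = medium wells without yeast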
* marks the source's active call; other numbers are inactive results; . = no result shown.

SMILES | tim10-1 inh | NALP3 yeast inh | TIM10 inh | NALP1 inh | tim23-1 inh | tim10-1 confirm
Cc1noc(C)c1COc1ccccc1C(=O)N(C)CC(=O)Nc1ccc(F)cc1 | -25 | 11 | 8 | . | -9 | .
Cc1ccccc1N/N=C/c1c(C)nc2ccccn12 | 45* | 25 | 17 | 24 | 31 | 24
N#Cc1ccc(C(=O)NC23CC4CC(CC(C4)C2)C3)cc1 | 41* | 25 | 8 | 17 | 26 | 4
CCOc1ccc(Oc2cc(NC(=O)c3ccco3)cc([N+](=O)[O-])c2)cc1 | . | . | . | 1 | . | .
O=C1CC(N2CCC(Cc3ccccc3)CC2)C(=O)N1CCc1ccccc1 (centres undefined) | 46* | 15 | 32 | 14 | 37 | 4
Cc1ccc2nc(-c3cccs3)oc(=O)c2c1 | 33 | -8 | 19 | 0 | 37 | .
CCOC(=O)/C=C/C(=O)N1CCc2ccccc21 | 47* | 14 | 20 | 7 | 32 | 40*
C/C(=N\OC(=O)NC(C)C)c1sc(-c2ccc(Cl)cc2)nc1C | 45* | 24 | 18 | 4 | 23 | 42*
CC1CCCN(c2ncnc3c2cnn3-c2ccc(Cl)cc2)C1 (centres undefined) | 11 | 32 | 0 | 12 | 24 | .
C(=N\n1cnnc1)/c1cn(Cc2ccccc2)c2ccccc12 | 49* | 18 | 25 | -11 | 27 | -21
Cc1ccc(N(CC(=O)N2CCN(c3ccc(F)cc3)CC2)S(=O)(=O)c2c(C)noc2C)cc1 | 41* | 11 | 14 | 16 | 32 | 8
COc1ccc(-c2noc(C3CCCN(C(=O)CCc4ccccc4)C3)n2)cc1 (centres undefined) | 42* | -33 | 37 | 30 | 48 | 33*
CCN(CC(=O)Nc1ccccc1OC)C(=O)CSCC(=O)Nc1ccc(OC)cc1 | 1 | 17 | 3 | . | -2 | .
Cc1ccc([N+](=O)[O-])cc1S(=O)(=O)Nc1ccc(N2CCOCC2)cc1 | 0 | -20 | -8 | 10 | 7 | .
CN(C(=O)c1nn(C)c2c1CSc1ccccc1-2)c1ccccc1Cl | 41* | 22 | 12 | 11 | 41 | 6
CCOC(=O)c1c(CSc2ccc(C)cc2)n(C)c2cc(Br)c(O)c(CN(C)C)c12 | 41* | 18 | 37 | 17 | 36 | 44*
CC1CCc2c(sc(NC(=O)CSc3ncn[nH]3)c2C#N)C1 (centres undefined) | -2 | 12 | -3 | . | 12 | .
Oc1ccc(-c2csc(Nc3ccccn3)n2)cc1O | 22 | 12 | 10 | 5 | 13 | .
Cc1ccc(C)c(NC(=S)N/N=C2\CCc3ccccc32)c1 | 30 | 38 | 37 | . | 31 | .
Cc1cc(NCCCN2CCOCC2)n2nc(C)c(-c3ccccc3)c2n1 | 19 | 26 | 9 | 21 | 19 | .
COc1ccccc1N1CCN(C(=O)c2ccc(C(C)(C)C)cc2)CC1 | 50* | 8 | 34 | 13 | 43 | 26
COc1ccc(S(=O)(=O)N2CCN(C(=O)c3cccc(Cl)c3)CC2)cc1 | 56* | 16 | 20 | 5 | 41 | 27
COc1ccc(Cl)cc1NC(=S)NCCc1ccc(S(N)(=O)=O)cc1 | 7 | 12 | 15 | -15 | -9 | .
O=C(CSc1nnc(NC(=O)C2CC2)s1)Nc1ccc2c(c1)OCCO2 | -1 | 11 | 18 | 3 | 13 | .
N#Cc1c(-c2ccccc2)nc(SCc2cccc(Cl)c2)[nH]c1=O | 42* | 11 | 17 | -7 | 33 | 27
CC(C)=CCc1cc([C@@H]2CC(=O)c3ccc(O)c(CC=C(C)C)c3O2)ccc1O | 19 | 14 | 9 | . | 27 | .
C/C(=N/Nc1nc(C)cc(-c2ccccc2)n1)c1ccco1 | 41* | 21 | 35 | 3 | 28 | 24
Cc1cccc(NC(=S)/N=C(\N)Nc2nc(C)c3ccccc3n2)c1 | 44* | 19 | 33 | 26 | 35 | 27
CCCCn1nc(NC(=O)c2cccs2)c2cc3ccccc3nc21 | 48* | 6 | 25 | -8 | 49 | 39*

Screening results deposited in PubChem BioAssay by Sanford-Burnham Center for Chemical Genomics.
